# Experimental data from PubChem BioAssay (EPA / NIEHS).
# Values joined by “and” are separate entries in the source; they are usually repeats but may differ in a detail not shown here. Equal values may be shown once. Where a structure was tested more than once in an assay, its records may differ in their call. Active and inactive are the calls of the source. The calls were made as follows: active = hit-call score of the fitted dose curve at least 0.9, where 1 is the maximum; inactive = score below 0.9.
# Biological target: Paired box protein Pax-6 (Homo sapiens) (UniProt P26367)
# Assay: ATG_Pax6_CIS: Attagene CIS-FACTORIAL HepG2 Assay for human Paired Box 6 (PAX6) (AID 2282956)
# Settings: HepG2 CIS-FACTORIAL PAX6 reporter transcription, RNA readout; actives raise or lower the signal
# In short: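 HepG2 cells transiently transfected with cis-promoter-driven multiplexed reporter units sensing endogenous transcription factor activity; 24 h chemical exposure. Reporter mRNA quantified by RT-PCR, 6-FAM labelling, HpaI digestion and capillary electrophoresis; bidirectional fit versus DMSO baseline.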
# Chain of Paired box protein Pax-6 (Homo sapiens) (P26367 whole entry, looked up): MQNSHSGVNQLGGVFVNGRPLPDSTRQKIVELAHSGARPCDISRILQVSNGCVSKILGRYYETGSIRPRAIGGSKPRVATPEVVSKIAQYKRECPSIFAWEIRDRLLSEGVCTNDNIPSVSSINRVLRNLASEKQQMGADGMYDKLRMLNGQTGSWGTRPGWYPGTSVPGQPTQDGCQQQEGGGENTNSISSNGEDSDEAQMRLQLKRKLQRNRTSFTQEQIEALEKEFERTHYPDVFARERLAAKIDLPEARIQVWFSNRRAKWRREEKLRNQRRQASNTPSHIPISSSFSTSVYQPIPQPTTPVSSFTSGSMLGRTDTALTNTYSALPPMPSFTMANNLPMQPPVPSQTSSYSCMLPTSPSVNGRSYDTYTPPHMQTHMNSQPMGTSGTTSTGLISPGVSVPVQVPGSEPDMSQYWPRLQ
Structure (SMILES),outcome,AC50
N#Cc1ccc(N(CC(N)=O)CC(F)(F)F)cc1C(F)(F)F,inactive,
O=S(=O)(O)C(F)(F)C(F)(F)C(F)(F)C(F)(F)C(F)(F)C(F)(F)F,inactive,
CCNc1nc(NC(C)C)nc(SC)n1,inactive,
O=C(O)C(F)(F)C(F)(F)C(F)(F)C(F)(F)C(F)(F)C(F)(F)C(F)(F)C(F)(F)F,inactive,224 µM (active) and 50 µM (active)
CCSC(=O)N(CC)C1CCCCC1,inactive,
Cc1cc2c3c(c1)C(c1ccccc1)=N[C@@H](NC(=O)c1ccncc1)C(=O)N3CC2,,100 µM (active)
O=C(O)C(F)(F)C(F)(F)C(F)(F)C(F)(F)C(F)(F)C(F)(F)C(F)(F)C(F)(F)C(F)(F)F,,49 µM (active) and 33 µM (active) and 54.8 µM (active)
CCC(C)(c1ccc(O)cc1)c1ccc(O)cc1,inactive,52.8 µM (active) and 62.6 µM (active) and 24.6 µM (active)
ClC(Cl)=C(c1ccc(Cl)cc1)c1ccc(Cl)cc1,inactive,100 µM (active)
Cc1ccccc1O,inactive,
C[C@]12CCC(=O)C=C1CC[C@@H]1[C@@H]2CC[C@]2(C)C(=O)CC[C@@H]12,inactive,
CN(C)CCO,inactive,
CC#Cc1cc(C)nc(Nc2ccccc2)n1,,68.1 µM (active)
CCC(C)c1cc([N+](=O)[O-])cc([N+](=O)[O-])c1O (stereo not drawn),,56.2 µM (active)
ClC1=C(Cl)[C@]2(Cl)[C@@H]3[C@H]4C[C@H]([C@@H]5O[C@H]45)[C@@H]3[C@@]1(Cl)C2(Cl)Cl,inactive,
